# Screens (PubChem BioAssay)
# hcDAF-12 act: H. contortus DAF-12 nuclear receptor activators, primary screen, cell-based, luminescence, HEK293, lit1-tk-luc reporter | HEK293 hcDAF-12 lit1-tk-luc reporter; 0% DMSO, 100% Δ7-dafachronic acid | 370,000 compounds, 1.4% hits | activation, % at 6.8 µM | AID 652067, 2013;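 active = activation above the mean of all tested compounds plus 3 SD, cut at about 5.5% in these data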;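 also: 100% = response to 3 µM Δ7-dafachronic acid high control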
# DAX1 inh-1: DAX1 (NR0B1) inhibitors, primary screen, cell-based, HEK293, Gal4-DAX1, luciferase luminescence. Nuclear receptor subfamily 0 group B member 1 (Homo sapiens), P51843. inhibition, % at 6.75 µM. HEK293 Gal4-DAX1 luciferase reporter. 340,000 compounds, 0.99% hits;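 active = inhibition above the mean over all tested compounds plus 3 SD, cut at about 4.2% in these data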;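 also: 0% = DAX1-transfected cells with DMSO and 100% = empty-vector control cells with DMSO; inhibition shows as a rise in luminescence from relieved DAX1 repression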
# DAX1 inh-2: DAX1 (NR0B1) inhibitors on StAR promoter, primary screen, cell-based, luminescence, SF-1 (NR5A1), full-length DAX-1. HEK293T StAR-luciferase reporter, SF-1/DAX-1 repression relief. inhibition, % at 6.8 µM. AID 652010, 2013. 370,000 compounds, 1.1% hits;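 active = inhibition above the mean over all tested compounds plus 3 SD, cut at about 3.6% in these data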;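 also: 0% = DAX-1 cells with DMSO and 100% = cells lacking DAX-1 with DMSO; higher inhibition means more luminescence from relief of DAX-1 repression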
# ssDAF-12 act: S. stercoralis DAF-12 nuclear receptor activators, primary screen, cell-based, luminescence, HEK293, GRIP1 co-expression, lit1-tk-luc; HEK293 ssDAF-12/GRIP1 lit1-tk-luc reporter; % of 3 µM dafachronic acid response; activation, % at 6.8 µM; 370,000 compounds, 1% hits; AID 652126, 2013;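 active = activation above the mean over all tested compounds plus 3 SD, cut at about 0.9% in these data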;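 also: 0% = DMSO-only wells and 100% = 3 µM delta7-dafachronic acid wells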
# hgDAF-12 ag: H. glycines DAF-12 receptor agonists, primary screen, cell-based, luminescence, HEK293, GAL4 fusion, UAS-luciferase | Nuclear hormone receptor DAF-12 (Heterodera glycines), GAL4 fusion | HEK293 GAL4-hgDAF12 UAS-luciferase reporter, agonist luminescence; normalized to butyrate control | activation, % at 6.8 µM | 370,000 compounds, 1.8% hits;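 active = activation above a cutoff set at the mean of all screened compounds plus 3 SD, cut at about 10% in these data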;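 also: 0% = DMSO wells and 100% = sodium butyrate wells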
# DAX1 conf: DAX1 (NR0B1) inhibitors relieving SF-1 repression, confirmation, cell-based, luminescence, HEK293T, full-length DAX-1, SF-1 activated StAR promoter; shares compounds with DAX1 inh-2; HEK293T StAR-promoter luciferase reporter, SF-1/DAX-1 repression; inhibition, % at 6.8 µM; 2,400 compounds, 87% hits;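 active = inhibition above the average of every tested compound plus 3 SD, cut at about 3.8% in these data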;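 also: 0% = DAX-1 cells with DMSO and 100% = no DAX-1 control cells with DMSO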
# Target sequence (P51843 whole entry, looked up): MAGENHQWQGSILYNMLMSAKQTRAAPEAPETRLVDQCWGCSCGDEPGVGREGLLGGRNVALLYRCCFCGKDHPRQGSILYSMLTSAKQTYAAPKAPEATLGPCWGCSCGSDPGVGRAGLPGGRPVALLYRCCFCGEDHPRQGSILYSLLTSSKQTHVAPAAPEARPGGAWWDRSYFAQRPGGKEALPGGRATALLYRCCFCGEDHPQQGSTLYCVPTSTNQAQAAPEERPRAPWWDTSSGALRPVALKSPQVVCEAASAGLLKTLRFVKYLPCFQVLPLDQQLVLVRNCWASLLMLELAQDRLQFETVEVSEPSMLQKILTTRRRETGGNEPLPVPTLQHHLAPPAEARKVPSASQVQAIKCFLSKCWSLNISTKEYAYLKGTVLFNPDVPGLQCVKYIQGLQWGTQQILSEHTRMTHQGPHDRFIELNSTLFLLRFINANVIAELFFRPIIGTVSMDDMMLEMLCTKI
# SF1 mutant ctr: StAR reporter signal changes without DAX1, counter-screen for DAX1 inhibitor project, cell-based, luminescence, AF-2 mutant SF-1, transactivation; shares compounds with DAX1 inh-2; HEK293 StAR-luciferase, SF-1 AF2 mutant; inhibition, % at 6.8 µM; 2,400 compounds, 78% hits;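 active = inhibition above the mean of all tested compounds plus 3 SD, cut at about 3% in these data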;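 also: 0% = DAX-1 transfected cells with DMSO and 100% = cells without DAX-1 with DMSO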
# LXR ag: LXR agonists, Gal4 luciferase reporter, confirmation, counter-screen for hcDAF-12 agonist project, cell-based, luminescence, HEK293, H. contortus campaign; shares compounds with hcDAF-12 act; 3,400 tested, under 10 active; activation, % at 6.8 µM; HEK293 Gal4-LXR tk-luc reporter, 24 h; normalized: DMSO 0%, positive control 100%;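 active = mean percent activation of the reporter above a cutoff set as the average over tested compounds plus their standard deviation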
# hcDAF12 ag: H. contortus DAF-12 receptor agonists, confirmation, cell-based, luminescence, HEK293, lit1-tk-luc, triplicate | HEK293 hcDAF-12 lit1-tk-luc reporter; % of Δ7-dafachronic acid response | activation, % at 6.8 µM | shares compounds with hcDAF-12 act | 3,400 compounds, 61% hits;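 active = mean activation across triplicate tests above the threshold derived from the earlier primary screen, cut at about 5.5% in these data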;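 also: 0% = DMSO only wells and 100% = 3 µM Δ7-dafachronic acid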
# * hit, by the source's call; nt = no result given; ! = repeats disagree. Shown are actives, neighbours in structure and some others; about 4.1% of the full set was active somewhere.
SMILES,hcDAF-12 act,DAX1 inh-1,DAX1 inh-2,ssDAF-12 act,hgDAF-12 ag,DAX1 conf,SF1 mutant ctr,LXR ag,hcDAF12 ag
N#CCCN1CCC(N)=NC1=NC#N,-1,nt,0,-1,4,nt,nt,nt,nt
Cc1nc(Nc2ccccc2)sc1C(=O)c1ccccc1,0,nt,0,-2,6,nt,nt,nt,nt
O=C(Nc1ccc2c(c1)OCCO2)c1ccccc1Cl,7.2*,2,9.0*,0,12*,16*,9.4*,1,8.1*
O=C(O)c1ccc(N/N=C/c2cc3cc4c(cc3nc2Cl)OCCO4)cc1,12*,-5,7.3*,2.9*,24*,25*,9.6*,3,20*
O=C(NCCCn1ccnc1)c1cc2ccccc2oc1=O,2,1,1,-1,0,nt,nt,nt,nt
CC(/C=N/NC(=O)c1cccs1)=C\c1ccccc1,6.8*,2,7.0*,1.4*,16*,18*,7.8*,2,7.2*
c1ccc(-c2ccccc2-c2nc(-c3cccnc3)no2)cc1,-2,0,-1,-1,-1,nt,nt,nt,nt
O=C(/C=C\Nc1ccccn1)c1ccccc1,12*,-2,5.3*,1,9,10.0*,1,1,9.7*
COC(=O)[C@]12C[C@H](CC(=O)NCC3CCCCC3)C(=O)N(Cc3ccccc3)C1=C[C@H](C1CCCC1)O[C@@H]2C,1,nt,0,0,0,nt,nt,nt,nt
COC(=O)[C@]12C[C@H](CC(=O)N3CCOCC3)C(=O)N(Cc3ccccc3)C1=C[C@H](C(C)C)O[C@@H]2C1CC1,2,nt,-1,0,4,nt,nt,nt,nt
O=C(NCc1ccc(Cl)nc1)c1ccc2nc([C@@H]3O[C@H](CO)[C@H](O)[C@H](O)[C@H]3O)[nH]c2c1,0,nt,-2,-1,-1,nt,nt,nt,nt
CCn1cnc2cc(NCc3nc4ccccc4n3Cc3ccccc3)ccc21,-1,1,0,-2,-2,nt,nt,nt,nt
CC(C)NC(=O)NC(=O)COc1ccc(Br)cc1Br,7.5*,2,6.3*,0,12*,17*,6.7*,2,6.0*
COc1ccc(C(=O)NC(=O)Nc2cc(C)ccn2)cc1,7.7*,-1,6.6*,1,8,-1,-4,1,3
CN(C)c1ccc(/C=N/NC(=O)c2ccco2)cc1,10*,0,4.6*,1.2*,14*,14*,7.1*,1,5
Clc1ccccc1NN=Cc1ccccn1,13*,2,8.0*,1.0*,19*,7.6*,4.7*,1,9.6*
Cc1ccc2c(c1)N(CC(=O)NC1CCCCCC1)C(=O)c1cccnc1O2,0,-1,0,-1,-1,nt,nt,nt,nt
